ARNT-TACC3 inh = disruptors of ARNT/TACC3 protein interaction, primary screen, biochemical, AlphaScreen, single concentration; AlphaScreen His-ARNT PAS-B/GST-TACC3 binding, luminescence; TACC3 fragment carries E629A point mutation; AID 623870, 2012; 0.66% of 390,000 active; Transforming acidic coiled-coil-containing protein 3 (Homo sapiens), Q9Y6A5; inhibition, % at 9.99 µM;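 active = mean inhibition of replicates at least 50% and at least half of replicates each reaching 50%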;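 note: 0% = complete ARNT plus TACC3 wells and 100% = ARNT alone without TACC3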
PvdQ acylase = P. aeruginosa PvdQ acylase inhibitors, primary screen, biochemical, fluorescence, plate reader and imaging, single point. PvdQ acylase [Pseudomonas aeruginosa LESB58]. purified PvdQ acylase. inhibition, % at 10 µM. 0.063% of 340,000 active; in the data active = inhibition above about 30%, passing the limit was not always enough;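 note: 0% = vehicle neutral wells and 100% = reference inhibitor wells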
Ecoli rRNA inh = reduced GFP signal of wild-type E. coli, primary screen, bacterial rRNA inhibitor project, GFP/RFP fluorescence, OD600, single point. E. coli WT GFP vs humanized-ribosome RFP mutants, 24 h; hits give low values; DMSO median 0, no signal -100. GFP signal change (wild-type ribosome), % (no concentration beside the values). 1.6% of 350,000 active;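 active = significant combined selectivity score with lowered wild-type GFP, culture density cut under 30%, mutant RFP and density less affected; inactive = any of these conditions unmet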
F508del corr = F508del CFTR correction, initial screen, CFBE line, single point | CFBE cells, YFP halide quenching; stimulated with forskolin plus potentiator P3; % fluorescence drop versus neutral controls | activity (quench increase), % at 7.58 µM | 0.36% of 350,000 active | AID 720511, 2013;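 active = mean added fluorescence quench of at least 8% versus neutral control, with both replicates also reaching 8%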;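 note: cells transiently co-express mutant CFTR-F508del with the halide-sensitive YFP; corrector assay measuring rescue of mutant channel to the surface after 24 h compound exposure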
ERAP1 inh = human ERAP1 aminopeptidase inhibitors, primary screen, biochemical, single point, plate reader | 0.15% of 340,000 active | inhibition, % at 10.7 µM | recombinant ERAP1, Leu-AMC fluorescence, 60 min;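 active = mean replicate inhibition of at least 30%, or all replicates individually reaching that 30% level; inactive = mean below 30% and not every replicate reaching it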;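 note: 0% = neutral control wells and 100% = L-leucinethiol positive control wells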
Target sequence (Q9NZ08 whole entry, looked up): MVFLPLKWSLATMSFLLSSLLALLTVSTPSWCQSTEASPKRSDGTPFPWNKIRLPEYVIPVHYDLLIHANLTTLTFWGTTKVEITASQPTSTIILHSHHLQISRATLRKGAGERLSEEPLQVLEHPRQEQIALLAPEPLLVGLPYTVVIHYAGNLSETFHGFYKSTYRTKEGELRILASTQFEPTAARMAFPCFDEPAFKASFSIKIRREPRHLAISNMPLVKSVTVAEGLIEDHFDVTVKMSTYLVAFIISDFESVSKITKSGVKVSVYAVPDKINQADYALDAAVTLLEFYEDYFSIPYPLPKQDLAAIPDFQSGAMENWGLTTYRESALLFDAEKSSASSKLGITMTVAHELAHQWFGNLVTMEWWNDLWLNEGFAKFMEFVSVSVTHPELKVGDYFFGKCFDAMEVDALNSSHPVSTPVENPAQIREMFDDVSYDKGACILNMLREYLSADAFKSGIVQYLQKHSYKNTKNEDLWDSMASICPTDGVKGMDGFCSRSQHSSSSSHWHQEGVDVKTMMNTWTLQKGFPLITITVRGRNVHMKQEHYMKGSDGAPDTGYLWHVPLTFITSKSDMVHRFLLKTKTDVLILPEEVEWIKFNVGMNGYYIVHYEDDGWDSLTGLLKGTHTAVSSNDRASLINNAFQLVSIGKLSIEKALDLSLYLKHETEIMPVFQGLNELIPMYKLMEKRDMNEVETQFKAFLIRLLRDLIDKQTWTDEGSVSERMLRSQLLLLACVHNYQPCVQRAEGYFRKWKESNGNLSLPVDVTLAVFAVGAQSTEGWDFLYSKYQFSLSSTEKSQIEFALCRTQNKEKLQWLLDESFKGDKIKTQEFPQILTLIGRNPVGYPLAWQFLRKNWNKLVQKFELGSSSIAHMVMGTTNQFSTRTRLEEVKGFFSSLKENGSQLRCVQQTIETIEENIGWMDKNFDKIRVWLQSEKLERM
An asterisk follows results filed as active; / = no result shown; ! = repeats disagree. The list is not random: actives were taken first. Their share in the collection is about 2.1%.

SMILES	ARNT-TACC3 inh	PvdQ acylase	Ecoli rRNA inh	F508del corr	ERAP1 inh
C[C@H](CO)N1C[C@H](C)[C@H](CN(C)S(=O)(=O)c2cn(C)cn2)Oc2ccc(NS(=O)(=O)c3ccc(F)cc3)cc2CC1=O	-14	/	0	0	2
COc1cc2ccc(=O)oc2c(O)c1OCC=C(C)C	1	5	-21*	/	-2
COc1ccccc1NC(=S)Nc1cccc2cnccc12	76*	1	0	0	-1
Cc1ccc(C(=O)COC(=O)c2ccc(O)cc2)cc1	-5	4	-27*	3	-3
O=C(N[C@@H]1CC[C@H](CCNS(=O)(=O)c2ccc(F)cc2)O[C@H]1CO)C1CCOCC1	7	/	3	-3	-4
CO[C@@H]1CN(C)C(=O)c2ccc(NC(=O)C3CC3)cc2OC[C@H](C)N(C(=O)C2CCCCC2)C[C@@H]1C	-18	/	-3	1	-1
CCN(CC)c1ccc(/C=N/NC(=O)c2ccco2)c(O)c1	74*	-17	-39*	35*	3
CCCNC(=O)NC[C@@H]1[C@H](c2ccc(C3=CCCC3)cc2)[C@@H](CO)N1C(=O)CC	1	/	-9	7	3
C=CCn1c(Cc2cccs2)nnc1SCC(=O)Nc1ccc(C(=O)OCC)cc1	-1	-11	/	/	/
COc1ccc(-c2cc(NC=O)c3ncc(-c4ccc(OC)c(OC)c4)n3c2)cc1	/	/	3	8.4*	-4
CCCCCC(=O)NC(NC(=S)Nc1ccc(S(N)(=O)=O)cc1)C(Cl)(Cl)Cl (stereo not given)	-1	-9	/	/	/
CNC[C@H]1Oc2ccc(NS(=O)(=O)c3ccc(Cl)cc3)cc2C(=O)N([C@H](C)CO)C[C@H]1C	5	/	11	1	5
C/C(=N/NC(=O)C(O)(c1ccccc1)c1ccccc1)c1ccc([N+](=O)[O-])o1	32	-8	-35*	-1	0
CC(=O)NC(c1ccco1)c1ccc2cccnc2c1O (stereo not given)	63*	0	-30	/	1
O=C(c1ccccn1)N1C[C@H]2[C@@H](c3ccccc31)[C@@H](CO)N2C(=O)Nc1ccccc1Cl	4	/	3	-3	/
Cc1cc(C(=O)Nc2nc(-c3ccccn3)cs2)ccc1[N+](=O)[O-]	30	-11	-29*	0	2
Cc1ccccc1S(=O)(=O)N1CC(=O)N2[C@@H](CO)[C@H](c3ccc(C#Cc4ccccc4)cc3)[C@@H]2C1	/	/	2	-1	0
CN1c2ccc(-c3ccccc3)cc2[C@@H]2[C@@H](CCN2C(=O)Cc2ccccn2)[C@@H]1CO	16	/	-3	-2	1
Cc1cc(-c2ccccc2)nc2cc(C(N)=O)nn12	-10	-5	/	/	/
O=C(c1cnccn1)N1CC(=O)N2[C@@H](CO)[C@H](c3ccc(C#CC4CCCCC4)cc3)[C@@H]2C1	/	/	8	-1	-1
O=C(CN1CCN(S(=O)(=O)c2ccc(Cl)c(Cl)c2)CC1)N1CCCC1	8	5	-1	11*	-1
O=C(CSc1nnc(CNC(=O)c2ccc(F)cc2)o1)NCc1ccccc1	-2	-15	2	-2	2
Cc1cccc(NC(=O)Nc2ccccc2)n1	-11	-4	-2	0	0
O=C(C[C@@H]1CC[C@@H]2[C@H](COC[C@@H](O)CN2Cc2ccc3c(c2)OCO3)O1)Nc1ccc(-c2ccccc2)cc1	11	/	11	3	/
COc1ccc(CN(C)C[C@H]2OCCCC[C@H](C)Oc3ccc(NS(=O)(=O)c4cn(C)cn4)cc3C(=O)N([C@H](C)CO)C[C@H]2C)cc1	23	/	6	-1	-5
SMILES	ARNT-TACC3 inh	PvdQ acylase	Ecoli rRNA inh	F508del corr	ERAP1 inh
Cc1cc2nc3c(=O)[nH]c(=S)[nH]c3nc2cc1NC(=O)C(F)(F)F	70*	2	41	8	1
Cc1cc(F)ccc1S(=O)(=O)Nc1ccccc1C(=O)NCc1cccnc1	-3	-9	-24*	-1	-1
O=C(CNc1ccc(F)cc1Cl)Nc1cccc(S(=O)(=O)N2CCCCC2)c1	-1	-14	/	2	1
Cc1ccc(S(=O)(=O)Nc2ccc3c(c2)C(=O)N([C@@H](C)CO)C[C@H](C)[C@@H](CN(C)C(=O)C2CCCCC2)OCCCC[C@H](C)O3)cc1	-4	/	-6	2	2
Cc1ncc(/C=C2\C(=O)Nc3ccccc32)[nH]1	/	/	-19*	0	3
COc1cccc(OC)c1OCC(O)CN1CCN(c2ccccc2)CC1 (stereo not given)	1	-2	/	/	/
CCCCCCCCCC(=O)OCC(O)CO (stereo not given)	-1	2	/	8.2*	-1
COc1ccc(C(=O)N2c3ccccc3C=CC2C#N)cc1 (stereo not given)	/	4	3	0	6
CNC[C@@H]1Oc2c(NS(=O)(=O)c3cn(C)cn3)cccc2C(=O)N([C@H](C)CO)C[C@H]1C	-14	/	-2	0	-2
Cc1ccc(S(=O)(=O)N2CCOCC2)cc1NC(=O)COC(=O)c1cccc(Cl)c1Cl	-6	-4	-32*	-1	-4
COCC(=O)N1CC(=O)N2[C@H](C1)[C@@H](c1ccc(C#CCc3ccccc3)cc1)[C@@H]2CO	/	/	1	-4	4
COCc1cc(=O)[nH]c(Nc2nc3ccc(C)cc3o2)n1	56*	-7	/	/	/
Cc1[nH]c(-c2ccccn2)nc(=S)c1Cl	42	-4	-2	1	/
COc1ccc(-c2cc(NC=O)c3ncc(-c4ccc(OC)c(OC)c4)n3c2)cc1OC	/	/	-4	/	-7
COc1cccc(-c2csc(NC(=O)Nc3ccccc3)n2)c1	-7	-12	-28*	3	-3
CCCCCc1cc(=O)oc2c(C(CCN3CCCCC3)c3ccc(OC)cc3)c(OC)cc(OC)c12 (stereo not given)	14	-2	-56	-1	1
